Experimental data from PubChem BioAssay AID1159580 (chemical genetic matrix, 2015).
Hit rate of the full screen: of about 5,500 compounds, about 2,000 (36%) were called active. Not shown: some 18% with an inconclusive outcome. No stated cut-off is given here; in the data, active means normalized growth mostly below about 0.91 (no sharp cut-off); inconclusive means no clear call, values can overlap the other calls; inactive means mostly above about 0.92. This is one part of the list.

Assay: chemical genetic growth profiling, strain panel (AID 1159580);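 further: tested at 20 µM; growth read once vehicle control cultures reached saturation at 30 °C; 1 = growth at the plate median or of vehicle wells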
Conditions: S. cerevisiae deletion strains, growth OD

Measured: normalized growth

C[C@@H](N)CO
inactive: locus YAL021C, strain ccr4, stronger effect = lower value 0.998 | locus YAL026C, strain drs2, stronger effect = lower value 0.992 | locus YAL030W, strain snc1, stronger effect = lower value 0.985 | locus YBL061C, strain skt5, stronger effect = lower value 0.994 | locus YBR009C, strain hhf1, stronger effect = lower value 1.01 | locus YBR023C, strain chs3, stronger effect = lower value 0.987 | locus YBR171W, strain sec66, stronger effect = lower value 0.967 | locus YBR231C, strain swc5, stronger effect = lower value 0.991 | locus YBR279W, strain paf1, stronger effect = lower value 0.987 | locus YCL011C, strain gbp2, stronger effect = lower value 0.997 | locus YCL016C, strain dcc1, stronger effect = lower value 0.991 | locus YCL069W, strain vba3, stronger effect = lower value 0.988 | locus YCR088W, strain abp1, stronger effect = lower value 0.993 | locus YDL005C, strain med2, stronger effect = lower value 0.961 | locus YDL040C, strain nat1, stronger effect = lower value 0.976 | locus YDR001C, strain nth1, stronger effect = lower value 0.983 | locus YDR069C, strain doa4, stronger effect = lower value 0.967 | locus YDR137W, strain rgp1, stronger effect = lower value 0.979 | locus YDR159W, strain sac3, stronger effect = lower value 0.972 | locus YDR195W, strain ref2 0.954 | locus YDR297W, strain sur2, stronger effect = lower value 1 | locus YDR334W, strain swr1, stronger effect = lower value 0.989 | locus YDR335W, strain msn5, stronger effect = lower value 0.995 | locus YDR392W, strain spt3, stronger effect = lower value 0.979 | locus YEL003W, strain gim4, stronger effect = lower value 0.997 | locus YEL037C, strain rad23, stronger effect = lower value 1 | locus YEL061C, strain CIN8 (second series), stronger effect = lower value 1.01 | locus YER015W, strain faa2, stronger effect = lower value 0.989 | locus YER016W, strain bim1, stronger effect = lower value 0.996 | locus YER111C, strain swi4, stronger effect = lower value 0.973 | locus YER155C, strain BEM2 (second series), stronger effect = lower value 0.984 | locus YFR010W, strain ubp6, stronger effect = lower value 1 | locus YGL167C, strain pmr1, stronger effect = lower value 0.984 | locus YGL173C, strain kem1, stronger effect = lower value 1 | locus YGL227W, strain vid30, stronger effect = lower value 0.973 | locus YGL240W, strain doc1, stronger effect = lower value 1.01 | locus YGL253W, strain hxk2, stronger effect = lower value 0.989 | locus YHR013C, strain ard1, stronger effect = lower value 1 | locus YHR027C, strain rpn1, stronger effect = lower value 0.995 | locus YHR030C, strain SLT2, stronger effect = lower value 0.984 | locus YHR079C, strain IRE1, stronger effect = lower value 0.974 | locus YHR142W, strain chs7, stronger effect = lower value 0.98 | locus YJL092W, strain hpr5, stronger effect = lower value 0.996 | locus YJL095W, strain BCK1 (second series), stronger effect = lower value 0.996 | locus YJL095W, strain BCK1, stronger effect = lower value 0.975 | locus YJL115W, strain asf1, stronger effect = lower value 1 | locus YJL129C, strain trk1, stronger effect = lower value 0.989 | locus YJL154C, strain vps35, stronger effect = lower value 0.996 | locus YJL164C, strain tpk1, stronger effect = lower value 1.01 | locus YJL166W, strain qcr8, stronger effect = lower value 1 | locus YJL187C, strain SWE1, stronger effect = lower value 0.988 | locus YJR066W, strain TOR1, stronger effect = lower value 0.914 | locus YKL160W, strain elf1, stronger effect = lower value 0.968 | locus YKR026C, strain gcn3, stronger effect = lower value 0.995 | locus YKR091W, strain srl3, stronger effect = lower value 0.977 | locus YLL001W, strain dnm1, stronger effect = lower value 0.986 | locus YLL026W, stronger effect = lower value 0.994 | locus YLL041C, strain sdh2, stronger effect = lower value 0.997 | locus YLR027C, strain aat2, stronger effect = lower value 0.999 | locus YLR113W, strain HOG1, stronger effect = lower value 1.02 | locus YLR221C, strain rsa3, stronger effect = lower value 1.01 | locus YLR258W, strain gsy2, stronger effect = lower value 0.995 | locus YLR262C, strain YPT6 (second series), stronger effect = lower value 0.973 | locus YLR320W, strain mms22, stronger effect = lower value 1.01 | locus YLR342W, strain FKS1, stronger effect = lower value 0.987 | locus YLR357W, strain rsc2, stronger effect = lower value 0.954 | locus YLR370C, strain arc18, stronger effect = lower value 0.996 | locus YLR384C, strain iki3, stronger effect = lower value 1.01 | locus YML120C, strain ndi1, stronger effect = lower value 0.983 | locus YMR058W, strain fet3, stronger effect = lower value 1.02 | locus YMR125W, strain sto1, stronger effect = lower value 0.947 | locus YMR129W, stronger effect = lower value 0.994 | locus YMR205C, strain PFK2, stronger effect = lower value 1.01 | locus YMR231W, strain pep5, stronger effect = lower value 0.984 | locus YNL071W, strain lat1, stronger effect = lower value 1.01 | locus YNL183C, strain NPR1, stronger effect = lower value 0.901 | locus YNL209W, strain ssb2, stronger effect = lower value 0.974 | locus YNL248C, strain rpa49, stronger effect = lower value 0.942 | locus YNL322C, strain KRE1 (second series), stronger effect = lower value 0.973 | locus YNR049C, strain mso1, stronger effect = lower value 0.981 | locus YOR001W, strain rrp6, stronger effect = lower value 1.01 | locus YOR070C, strain gyp1, stronger effect = lower value 0.986 | locus YOR080W, strain dia2, stronger effect = lower value 0.969 | locus YOR083W, strain WHI5, stronger effect = lower value 0.94 | locus YOR106W, strain vam3, stronger effect = lower value 0.964 | locus YOR231W, strain MKK1, stronger effect = lower value 0.974 | locus YOR265W, strain rbl2, stronger effect = lower value 0.992 | locus YOR270C, strain vph1, stronger effect = lower value 0.976 | locus YOR290C, strain snf2, stronger effect = lower value 0.984 | locus YPL051W, strain arl3, stronger effect = lower value 0.99 | locus YPL078C, strain atp4, stronger effect = lower value 0.976 | locus YPL106C, strain sse1, stronger effect = lower value 0.973 | locus YPL240C, strain hsp82, stronger effect = lower value 0.995 | locus YPL256C, strain CLN2, stronger effect = lower value 0.988
